# The entries come from a sample that favours hits as a whole.
# PglD DTNB: C. jejuni PglD acetyltransferase inhibitors, primary screen, biochemical, DTNB colorimetric, single point; purified PglD enzyme, DTNB colorimetric CoA detection; inhibition, % at 12.5 µM; 0.098% of 360,000 active; AID 602405, 2012; in the data active = inhibition above about 16%, passing the limit was not always enough; inconclusive = no clear call, values can overlap the other calls
# ARNT TACC3 PPI: disruptors of ARNT/TACC3 protein interaction, primary screen, biochemical, AlphaScreen, single concentration; Transforming acidic coiled-coil-containing protein 3 (Homo sapiens), Q9Y6A5; AlphaScreen His-ARNT PAS-B/GST-TACC3 binding, luminescence; TACC3 fragment carries E629A point mutation; inhibition, % at 9.99 µM; 0.66% of 390,000 active;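 active = mean inhibition of replicates at least 50% and at least half of replicates each reaching 50%; inconclusive = half or more replicates reach 50% but mean below 50%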;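 note: 0% = complete ARNT plus TACC3 wells and 100% = ARNT alone without TACC3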
# ERp5 inh: inhibitors of ERp5-driven insulin aggregation, primary screen, biochemical, turbidity, absorbance 650 nm, single point | 90 min | Protein disulfide-isomerase A6 (Homo sapiens), Q15084 | inhibition, % at 9.99 µM | AID 651711, 2012 | 0.05% of 350,000 active;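 active = mean replicate inhibition above about 25%, with every replicate also reaching it, limit read from the data, passing the limit was not always enough; inconclusive = only one of those two criteria met; inactive = neither criterion met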
# ALR H2O2 inh: inhibitors of human ALR sulfhydryl oxidase, primary screen, biochemical, H2O2 detection, HRP-luminol luminescence, single point. FAD-linked sulfhydryl oxidase ALR (Homo sapiens), P55789. purified ALR, DTT oxidation. inhibition, % (no concentration beside the values). 3.8% of 290,000 active. AID 485317, 2010;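 active = mean replicate inhibition above about 79%, with every replicate also reaching it, limit read from the data; inconclusive = only one of the two criteria met; inactive = mean below limit and not every replicate reaching it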
# Target sequence (P55789 whole entry, looked up): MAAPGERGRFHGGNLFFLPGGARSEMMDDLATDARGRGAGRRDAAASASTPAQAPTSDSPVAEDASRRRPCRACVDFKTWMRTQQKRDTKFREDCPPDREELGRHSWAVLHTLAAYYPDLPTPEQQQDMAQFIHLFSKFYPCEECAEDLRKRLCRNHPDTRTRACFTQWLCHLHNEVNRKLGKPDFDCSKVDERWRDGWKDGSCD
# NRP1-CendR mod: modulators of CendR peptide binding to NRP-1, primary screen, biochemical, fluorescence polarization, uHTS. FAM-RPARPAR peptide binding to NRP-1. inhibition, % at 25 µM. 0.85% of 360,000 active. AID 602438, 2012;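 active = inhibition or corrected inhibition above about 18%, plus a signal ratio from 0.5 to 1.5, limit read from the data, passing the limit was not always enough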
# PDI turbidity: inhibitors of human PDI, primary screen, biochemical, turbidity, single point, plate reader; 0.052% of 350,000 active; Protein disulfide-isomerase (Homo sapiens), P07237; PDI insulin aggregation turbidity, A650, 90 min; inhibition, % at 10 µM;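 active = mean inhibition across replicates of 30% or more, whatever share of single replicates reach that level; inconclusive = mean inhibition below 30% while every single replicate reaches 30%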
# Active calls of the source: *; ? = inconclusive; . = no result shown.
SMILES,PglD DTNB,ARNT TACC3 PPI,ERp5 inh,ALR H2O2 inh,NRP1-CendR mod,PDI turbidity
O=C(O)CCc1ccc(-c2cccs2)n1CC1CCCO1 (stereo unspecified),-2,-1,.,99*,-6,-2
N#C[C@@H]1[C@H](c2ccc(C3=CCCC3)cc2)[C@@H](CO)N1C(=O)c1cccc(F)c1,-1,1,2,.,.,.
O=C1OC(c2ccc(Cl)cc2)/C(=C(/O)c2ccccc2)C1=O (stereo unspecified),6,3,.,97*,2,-3
OCCN(CCO)c1ccc(C(c2ccccc2Cl)c2ccc(N(CCO)CCO)cc2Cl)c(Cl)c1,-2,1,.,.,-5,6
O=C(C[C@@H]1CC[C@@H]2[C@H](COC[C@H](O)CN2C(=O)Nc2cccc(Cl)c2)O1)N1CCCCC1,2,-1,5,.,.,.
CCCCN(CCCNc1ncnc2nc[nH]c12)c1ccccc1,1,6,1,93*,8,5
CC(C)NC(=O)N(C)C[C@@H]1Oc2cc(C#CCN(C)C)ccc2S(=O)(=O)N([C@@H](C)CO)C[C@H]1C,0,-4,6,.,.,.
Cc1ccc(C(=O)Nc2cccc(-c3cn4ccccc4n3)c2)cc1,.,8,3,33,-14,-1
O=C(CSc1ccc2nnc(-c3ccccn3)n2n1)Nc1nccs1,-8,60*,4,-12,-6,8
COc1ccc(-n2c(SCC(=O)Nc3ccc(Cl)cc3)nc(O)c(Cc3ccccc3)c2=O)cc1,-1,-2,-1,56,11,-9
C[C@H]1CN([C@@H](C)CO)C(=O)Cc2cc(NC(=O)Nc3ccccc3)ccc2O[C@H]1CN(C)Cc1ccc(C(F)(F)F)cc1,1,3,-2,.,.,.
O=[N+]([O-])c1ccc(Oc2ccc(S(=O)(=O)Nc3ccccc3)cc2)cc1,-2,5,.,.,-10,-1
O=c1c2c(O)cc(O)cc2oc2c(O)ccc(O[C@H]3O[C@@H](CO)[C@H](O)[C@@H](O)[C@@H]3O)c12,0,-14,0,20,4,2
CCCC1=NN2C(=N)/C(=C\c3ccc(SCc4ccco4)o3)C(=O)N=C2S1,-12,9,.,99*,-239,2
Cc1csc(SCC(=O)Nc2sccc2C(N)=O)n1,.,20,4,95*,-4,2
CO[C@H]1CN(C)C(=O)c2ccc(NS(=O)(=O)c3ccccc3)cc2OC[C@H](C)NC[C@H]1C,0,-2,0,.,.,.
Cn1cccc1C(=O)OCc1csc(-c2ccccc2)n1,.,-10,.,96*,-3,2
COCCNC(=O)c1cccc2c(-c3cccc(C(N)=O)c3)coc12,-6,.,5,.,6,-9
S=c1[nH]ncn1/N=C/c1ccccc1,2,0,.,98*,-11,10
CCc1c(C)sc(NC(=O)c2ccco2)c1C(=O)N1CCCCC1,12,.,.,81*,-8,9
CN(c1ccc(C(=O)NCc2cccnc2)cc1)S(C)(=O)=O,.,6,.,-13,-4,-2
O=c1[nH]c(=O)n(Cc2ccccc2)c2nc(-c3ccc(Oc4ccc(F)cc4)c([N+](=O)[O-])c3)n(CCO)c12,.,3,1,2,26*,6
O=S(=O)(c1ccc(F)cc1)N1CCCCN2[C@H](CO)[C@H](c3ccc(C#CC4CC4)cc3)[C@H]2C1,-1,16,-3,.,.,.
C[C@@H]1CN([C@@H](C)CO)C(=O)c2cccc(NS(=O)(=O)c3ccccc3)c2O[C@@H]1CN(C)S(C)(=O)=O,-2,-5,4,.,.,.
Brc1ccc(-c2csc(NC3=NCCCCC3)n2)cc1,.,-4,0,-3,-1,3
SMILES,PglD DTNB,ARNT TACC3 PPI,ERp5 inh,ALR H2O2 inh,NRP1-CendR mod,PDI turbidity
NC(=S)N/N=C/c1c[nH]c2ccccc12,-4,8,-8,99*,-13,10
COc1ccc(S(=O)(=O)N[C@H]2CC[C@H](CCn3cc(-c4cccc(F)c4)nn3)O[C@H]2CO)cc1,1,-1,-4,.,.,.
CCOc1ccc(-c2nc(CCl)cs2)cc1,2,-6,-1,.,-9,5
COc1cccc(N2CCN(Cc3cccnc3)CC2)c1,3,-5,.,91*,9,-3
CC(Nc1nc(-c2ccc(F)cc2)cs1)c1nc2cc(Cl)c(Cl)cc2n1CCCO (stereo unspecified),1,-2,2,46,3,-2
CN=c1scc(-c2cccs2)n1/N=C/c1ccccc1O,.,9,-2,87*,-9,2
COc1ccc2c3c(n(C)c2c1)[C@H](CO)N(C(=O)Cc1ccccn1)CC31CCN(C)CC1,.,.,5,.,.,.
C[C@H]1CCCCO[C@H](CN(C)C)[C@@H](C)CN([C@@H](C)CO)C(=O)c2cc(NC(=O)Nc3ccc(F)cc3)ccc2O1,5,-11,-3,.,.,.
CC(C)C(=O)NNC(=O)c1ccccn1,.,51*,6,1,11,-6
Cc1ccc(S(=O)(=O)Nc2ccc(O)c3cccnc23)cc1,-3,.,-7,95*,8,6
CCCNC(=O)c1cc2c3ccccc3n(C)c2s1,-12,-1,.,99*,-12,2
Cn1c(SCC(=O)NCc2ccc(F)cc2)ncc(C(=O)Nc2ccccc2)c1=O,6,-16,-2,-2,-15,-4
Cn1nc(-c2ccc(Cl)cc2)c2cc(C(=O)NCCN3CCOCC3)sc21,6,29,7,93*,2,-7
COc1ccc(CSCCc2n[nH]c(=S)n2-c2ccccc2)cc1C,12,1,3,32,-2,3
CC(C)CC#Cc1ccc2c(c1)O[C@@H](CN(C)C(=O)c1cccc(F)c1)[C@H](C)CN([C@@H](C)CO)S2(=O)=O,-1,12,-3,.,.,.
C=CCN(C(=O)c1csnn1)C(C(=O)NCc1ccccc1)c1c(F)cccc1Cl (stereo unspecified),0,-1,3,0,27*,4
C[C@H]1CN([C@@H](C)CO)S(=O)(=O)c2ccc(C#Cc3ccccc3F)cc2O[C@@H]1CN(C)C,-2,12,0,.,.,.
COCC(=O)Nc1ccc2c(c1)[C@H]1C[C@@H](CC(=O)NCc3ccc(Cl)cc3)O[C@@H](CO)[C@H]1O2,-1,-4,.,.,.,.

# Screening data: PubChem, several laboratories
